Where a name gives a salt, the structure may show the parent alone. ± gives the standard deviation of the averaged measurements.
System: Danio rerio Tg(wt1b:EGFP) embryo, pronephros
Assay: pronephric angle neck segment to proximal convoluted tubule (mean of left and right), fold change vs DMSO control; higher = larger pronephric angle
Details: 25 µM; exposure: 24-48 hpf
Outline: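 Using a Fiji macro, distances and angles were calculated from 16 reference points set by hand on maximum projections of pronephroi imaged dorsally (470 nm, 10 z-slices) in agarose-filled 96-well plates. The dechorionated Tg(wt1b:EGFP) zebrafish embryos had received 25 μM compound in 0.5% DMSO in HEPES-buffered E3 with 0.003% PTU from 24 to 48 hpf at 28.5°C. Values more than 2 SD from a feature's mean were excluded. Each feature appears as a fold change over the mean of DMSO-treated embryos from the same day.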

Row | Compound | pronephric angle neck segment
1 | CC1(C)S[C@@H]2[C@H](NC(=O)[C@H](C(=O)O)c3ccsc3)C(=O)N2[C@H]1C(=O)O [Ticarcillin sodium] | 1.006 ± 0.0094
2 | COc1nc(C)nc(Cl)c1NC1=NCCN1 [Moxonidine] | 0.96 ± 0.0097
3 | Cc1nccn1CC1CCc2c(c3ccccc3n2C)C1=O (stereo not drawn) [Ondansetron Hydrochloride] | 0.96132 ± 0.00094
4 | C[C@]12CC[C@@H]3c4ccc(O)cc4CC[C@H]3[C@@H]1CCC2=O [Estrone] | 1.05 ± 0.019
5 | N=C(N)c1ccc(OCCCCCOc2ccc(C(=N)N)cc2)cc1 [Pentamidine isethionate] | 0.982 ± 0.02
6 | Cc1cccc(C)c1NC(=O)C1CCCCN1C (stereo not drawn) [Mepivacaine hydrochloride] | 0.991 ± 0.054
7 | CN1CCCN(C(c2ccccc2)c2ccc(Cl)cc2)CC1 (stereo not drawn) [Homochlorcyclizine dihydrochloride] | 1.013 ± 0.0017
8 | CO/N=C(\C(=O)N[C@@H]1C(=O)N2C(C(=O)OC(C)OC(C)=O)=C(COC(N)=O)CS[C@H]12)c1ccco1 (stereo partly drawn) [Cefuroxime axetil] | 1.04 ± 0.088
9 | Cn1cnc([N+](=O)[O-])c1Sc1ncnc2[nH]cnc12 [Azathioprine] | 0.994 ± 0.015
10 | COC(=O)[C@H](c1ccccc1Cl)N1CCc2sccc2C1 [Clopidogrel] | 1.05 ± 0.054
11 | O=C(c1ccc(F)cc1)C1CCN(CCn2c(=O)[nH]c3ccccc3c2=O)CC1 [Ketanserin tartrate hydrate] | 1.03 ± 0.046
12 | CCN(CC)CCNC(=O)c1cc(Cl)c(N)cc1OC [Metoclopramide monohydrochloride] | 0.944 ± 0.032
13 | C=CCOC(Cn1ccnc1)c1ccc(Cl)cc1Cl (stereo not drawn) [Enilconazole] | 1.1 ± 0.062

Reference: the supplement of paper PMC7366291
